# IL1B secr inh: blocks inflammasome-driven IL-1 beta release. THP-1 LPS/ATP IL-1B secretion, AlphaLISA, 16 h; hits give low values. activity change, % at 57.5 µM. 360,000 tested, 4.7% active. AID 743279; in the data active = activity change below about -50%; inconclusive = mostly about -30% to -49%
#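 THP-1 cells pretreated 1 hr with compounds (up to 57.5 uM final), then stimulated with LPS (250 ng/mL final) plus ATP (1.25 mM final); secreted IL-1B measured by AlphaLISA after 16 hr, decreased signal indicating inhibition.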
# DT40 TDP1 CPT: growth inhibition of DT40 Tdp1-/-;hTDP1 cells with camptothecin (screen for TDP1 inhibitors); chicken DT40 Tdp1-/-;hTDP1 cells + 20 nM CPT, ATP luminescence, 48 h; Potency, µM (top dose mostly 46.2 µM), without a hit: at the top dose activity change, negative = growth inhibition, usual class: inhibitors; 420,000 tested, 12% active; AID 686979; note: potency is the fitted concentration of half-maximal effect; nearly all actives have a fitted effect of over 55% in size
#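 Chicken DT40 Tdp1-/- cells complemented with human TDP1, 400 cells/well, exposed to compounds plus 20 nM camptothecin for at least 48 h at 37 C; viability read as ATP content by CellTiter-Glo luminescence.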
# TDP1 cell noCPT: qHTS for Inhibitors of human tyrosyl-DNA phosphodiesterase 1 (TDP1): qHTS in cells in absence of CPT; DT40 Tdp1-/- hTDP1 cells, no CPT, ATP luminescence, 48 h; Potency, µM (titrated, usually from 46.2 µM), for the others: top-dose activity change, negative = growth inhibition, usual class: inhibitors; 420,000 tested, 15% active; AID 686978, 2013; note: potency is the fitted concentration of half-maximal effect; nearly all actives have a fitted effect of over 55% in size
#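 Growth of hTDP1-complemented DT40 Tdp1-knockout cells is measured by ATP luminescence after at least 48 hr compound exposure at 37 °C, with DMSO substituting for the 20 nM CPT used in the parallel screen.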
# HT1080NT lethal: kills 2HG-producing HT-1080-NT fibrosarcoma cells. HT-1080-NT fibrosarcoma viability, CellTiter-Glo ATP luminescence, 48 h. 360,000 tested, 1.6% active. Potency, µM (series often up to 46.1 µM), for the others: at the top dose activity, negative = less viability, usual class: cytotoxic;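 note: NT is the 2HG producing partner of a matched IDH1 knockdown line; potency is the fitted concentration of half-maximal effect; 0% = DMSO-treated cells and -100% = media-only wells without cells; nearly all actives have a fitted effect of over 55% in size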
#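 750 cells/well, RPMI + 5% FBS; 2 h settle, compound pin-transfer, 48 h at 37 degrees C. CellTiter-Glo 10 min RT, luminescence. Normalized to DMSO and media-only wells.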
# 12-LOX inh: inhibitors of human 12S-lipoxygenase ALOX12 | P18054 | purified 12hLO, xylenol orange hydroperoxide absorbance | Potency, µM (doses to about 108 µM), for inactives: at the highest dose activity change, negative = inhibition, hits mostly inhibitors | 580,000 tested, 1.1% active; note: potency is the fitted concentration of half-maximal effect
# Target sequence (P18054 whole entry, looked up): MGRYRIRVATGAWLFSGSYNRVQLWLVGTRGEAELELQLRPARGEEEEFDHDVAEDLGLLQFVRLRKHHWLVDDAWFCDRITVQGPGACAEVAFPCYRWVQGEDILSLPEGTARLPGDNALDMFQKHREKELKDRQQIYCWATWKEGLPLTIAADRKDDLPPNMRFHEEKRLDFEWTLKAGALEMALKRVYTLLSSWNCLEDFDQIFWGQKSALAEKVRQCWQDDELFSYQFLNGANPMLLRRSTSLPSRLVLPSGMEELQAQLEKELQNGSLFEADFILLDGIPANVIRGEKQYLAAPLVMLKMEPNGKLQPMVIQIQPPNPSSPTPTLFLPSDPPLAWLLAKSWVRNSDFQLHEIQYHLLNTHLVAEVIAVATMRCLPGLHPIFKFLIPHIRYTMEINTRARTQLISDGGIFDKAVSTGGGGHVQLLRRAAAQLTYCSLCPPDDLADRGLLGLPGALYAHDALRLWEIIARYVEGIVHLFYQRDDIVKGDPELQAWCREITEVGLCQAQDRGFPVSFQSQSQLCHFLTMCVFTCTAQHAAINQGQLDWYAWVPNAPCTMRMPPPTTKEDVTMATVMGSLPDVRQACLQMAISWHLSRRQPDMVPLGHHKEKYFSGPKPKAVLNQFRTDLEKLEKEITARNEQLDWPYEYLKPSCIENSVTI
#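 Purified human 12hLO at 150 nM in 25 mM Hepes, 0.01% Triton X-100, pH 7.0, preincubated 15 min at room temperature with compound. Reaction started with 40 uM arachidonic acid, 30 min at room temperature. Hydroperoxide measured by Fe-xylenol orange, 573/405 nm absorbance ratio.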
# HT1080 IDH1KD tx: kills HT-1080 cells with IDH1 knockdown. HT-1080 IDH1 knockdown viability, ATP luminescence, 48 h. Potency, µM (highest dose often 46.1 µM), for inactives: at the highest dose activity, negative = toxicity, actives largely listed as cytotoxic. 360,000 tested, 2% active. AID 686971;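 note: potency is the fitted concentration of half-maximal effect; 0% = DMSO wells and -100% = cell-free medium wells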
#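 CellTiter-Glo luminescence after 48 h compound exposure at 37 degrees C of IDH1-knockdown HT-1080 cells in 5% FBS RPMI. %Activity scaled between DMSO wells and cell-free media wells, with curves fitted and assigned curve classes.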
# The depositor's hits bear a star; ? = inconclusive; nt = no result given; [ ] = another dose, or the depositor's remark. The sample as a whole holds a higher share of hits than the screen did. Unless noted, calls come from the whole dose curve; as a rule, active = well fitted curve in the direction sought with a large enough effect; inconclusive = small, poorly fitted or top-dose-only effect, or another doubt; inactive = no such curve, though single readings can be large; an effect the other way counts as inactive or inconclusive. Unless noted, % is set by controls: 0 for no effect and ±100 for the full control effect.
SMILES,IL1B secr inh,DT40 TDP1 CPT,TDP1 cell noCPT,HT1080NT lethal,12-LOX inh,HT1080 IDH1KD tx
S=c1[nH]nc(C2CCCCC2)n1/N=C/c1cccc(Cl)c1Cl,-61*,?,23µM*,28%,?,-1%
O=C(CSc1cccc2cccnc12)Nc1ccc(S(=O)(=O)N2CCOCC2)cc1,-101*,?,?,?,-12%,?
CN1C(=O)C(O)(C2COC(C)(C)CC2=O)c2cc(Br)ccc21 (stereo unspecified),57,5.8µM*,4.6µM*,?,2%,?
Cn1nnnc1SCCCNCc1ccccc1OCc1ccccc1Cl,nt,5.2µM*,4.6µM*,nt,-1%,nt
CCC12CN3CC(CC)(CN(C1)C3c1c[nH]c3ccccc13)C2=O (stereo unspecified),nt,-85%,16µM*,nt,0%,nt
CCOc1ccc2c(c1)cc(C(=O)Nc1ccc(OC)cc1)n2C,nt,nt,nt,nt,2%,nt
CCC(=O)NCC1(c2ccccc2)CCCCC1,nt,nt,nt,nt,13%,nt
CCc1ccc(OCC(=O)N/N=C(\C)c2ccc3c(c2)OCCO3)cc1,12,3%,-6%,3%,?,6%
COc1ccc(CCN2C(=O)c3ccccc3C2c2nnnn2Cc2ccccc2)cc1OC (stereo unspecified),15,?,?,1%,-1%,10%
CCOC(=O)c1cc(-c2ccccc2)n(CCC(=O)NCCc2ccc(C)cc2)c1C,nt,15µM*,8.2µM*,nt,-32%,nt
O=C(COC(=O)c1ccc(O)cc1)c1ccc(NC(=O)c2ccco2)cc1,nt,nt,nt,nt,-43%,nt
Cc1cccc(Oc2ccc(NC(=O)c3ccc4c(c3)NC(=O)CS4)cc2)c1,nt,nt,nt,nt,-14%,nt
O=C(/C=C/c1cc2ccccc2o1)c1ccccc1O,-102*,-6%,?,?,9%,-22%
C=CCOc1nc2c(c(=O)n(C)c(=O)n2C)n1Cc1ccc(Cl)cc1,-12,16µM*,15µM*,3%,?,18%
O=c1[nH]c(NNC(=S)NCc2ccccc2)nc2c1C1(CCCCC1)Cc1ccccc1-2,-23,?,-10%,-24%,35µM*,-16%
COC(=O)[C@]1(CC(C)C)N[C@H](c2ccc(-c3cccc(Cl)c3)cc2)[C@@H]2C(=O)N(C)C(=O)[C@@H]21,?,13µM*,26µM*,?,?,-16%
CNC(=O)N1CCC(C2CCN(Cc3cc(F)c(F)c(F)c3)C2)CC1 (stereo unspecified),nt,nt,nt,nt,23%,nt
Cc1cccc(C(=O)N2C(C(=O)NCC3CCCO3)COC23CCN(C(=O)C(C)(C)C)CC3)c1 (stereo unspecified),nt,nt,nt,nt,43%,nt
Cc1ccccc1N=C/C=C1\N(C)c2ccccc2C1(C)C,-11,18µM*,8.2µM*,-5%,?,-5%
COc1ccc(CN2CCCC3(C2)C(=NC2CCCCC2)NC(=O)N3c2cc(F)cc(F)c2)cc1 (stereo unspecified),nt,nt,nt,nt,17%[6.33 µM],nt
CC(C)CN1C(=O)C2(CC(=O)Nc3[nH]ncc32)c2ccccc21 (stereo unspecified),nt,nt,nt,nt,7%,nt
COc1ccccc1Nc1nc(N)nc(-c2oc3ccccc3c2C)n1,-19,8.2µM*,?,-2%,0%,-8%
Cc1ccc(O)c(C(=O)CC(=O)c2ccccc2Cl)c1,0,2.3µM*,4.6µM*,?,16%,12µM*
CC(C)Cc1nc(Nc2ccccc2C#N)c2nnn(Cc3ccccc3)c2n1,?,-26%,?,?,0%,18µM*
CCCc1cc(=O)oc2cc(OCC(N)=O)ccc12,nt,nt,nt,nt,-5%,nt
SMILES,IL1B secr inh,DT40 TDP1 CPT,TDP1 cell noCPT,HT1080NT lethal,12-LOX inh,HT1080 IDH1KD tx
C(=N\Nc1nc(-c2ccccc2)cs1)/c1cccnc1,-21,13µM*,?,?,?,?
Cc1ccc(CS(=O)Cc2ccc(C(=O)NC3CCCC(C)C3C)o2)cc1 (stereo unspecified),-4,21µM*,?,-4%,0%,-1%
COc1cc(C)ccc1N(CCCN1C(=O)c2cccc3cccc(c23)C1=O)C(=O)c1cccs1,-7,9.2µM*,9.2µM*,10%,12%,7%
Cc1ccc(-c2csc3ncnc(N4CCN(c5ccccc5O)CC4)c23)cc1,-61*,?,15µM*,-8%,-16%,1%
CCOC(=O)[C@]12CCCC=C1N(CCC1=CCCCC1)C(=O)[C@H](CC(=O)NCCCN1CCCC1=O)C2,7,?,?,-6%,8%,-5%
CC(Sc1nnnn1C1CC1)C(=O)c1c[nH]c2ccccc12 (stereo unspecified),nt,nt,nt,nt,25%,nt
CCCCCc1ccc(C(=O)C(C)C)cc1,nt,nt,nt,nt,-4%,nt
CC(=O)NC[C@@H]1C=C(C)[C@H](Cc2nc3ccc(F)cc3[nH]2)C[C@H]1C(C)C,nt,nt,nt,nt,65%[176 µM],nt
Cc1ccc(C(=O)NNC(=O)c2ccc(S(=O)(=O)N3CCCCC3)cc2)cc1,10,5.2µM*,23µM*,0%,-13%,?
Cc1ccc(-c2nc3ccccc3s2)cc1NC(=O)C(C)C,nt,nt,nt,nt,-1%,nt
Cc1ccc(C(=O)N/N=C/C(C)c2ccccc2)c(C)c1 (stereo unspecified),nt,nt,nt,nt,6%,nt
CCc1cc2c(N=Nc3c(O)[nH]c4ccccc34)ncnc2s1,12,18µM*,21µM*,-16%,29%,-1%
O=C(NCC1CCN(C2CC2)C1)Nc1ccc(Cl)cc1 (stereo unspecified),nt,nt,nt,nt,5%,nt
Cc1c(C)n(C)c2ccc(C(=O)NCCc3ccc(Cl)cc3)cc12,nt,18µM*,?,nt,0%,nt
COc1ccc2c3c(cccc13)C(=O)N(O)C2=O,-23,2.3µM*,2.1µM*,?,-7%,21µM*
OCC1OC(n2cnc3c(SCc4ccccc4)ncnc32)C(O)C1O (stereo unspecified),17,?,?,7.3µM*,6%,23µM*
